Test results reported in PubChem BioAssay (NCATS).
The source made the active and inactive calls. The call rests on the fitted dose curve; in most records, active means well fitted curve in the direction sought with a large enough effect; inconclusive means small, poorly fitted or top-dose-only effect, or another doubt; inactive means no such curve, though single readings can be large or run the other way.

biological target: Alpha-galactosidase (Coffea arabica) (UniProt Q42656); experiment: Counterscreen for Glucocerebrosidase Inhibitors: qHTS Assay for Coffee Bean alpha-Galactosidase at pH 4.5 (AID 957); conditions: purified coffee bean alpha-galactosidase, fluorogenic substrate; series mostly up to 76.9 µM
Sequence (Q42656 whole entry, looked up): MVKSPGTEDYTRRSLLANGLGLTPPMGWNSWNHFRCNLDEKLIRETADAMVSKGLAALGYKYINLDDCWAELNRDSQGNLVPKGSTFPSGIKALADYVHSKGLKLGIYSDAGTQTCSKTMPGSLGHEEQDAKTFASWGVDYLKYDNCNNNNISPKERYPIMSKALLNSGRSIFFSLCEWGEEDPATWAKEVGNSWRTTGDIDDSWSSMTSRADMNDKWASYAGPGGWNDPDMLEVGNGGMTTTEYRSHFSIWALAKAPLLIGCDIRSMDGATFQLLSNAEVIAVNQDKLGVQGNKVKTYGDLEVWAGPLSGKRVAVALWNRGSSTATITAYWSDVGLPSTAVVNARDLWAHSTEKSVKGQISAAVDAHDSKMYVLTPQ
Summary of the method: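 Enzyme is added first (2 nM final), then compounds titrated from 0.7 nM to 77 uM, then 80 uM 4-methylumbelliferyl alpha-D-galactopyranoside; after 20 min at room temperature a pH 10 NaOH/glycine stop precedes fluorescence reading at 365/440 nm.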

Structure (SMILES) | outcome
Cc1ccccc1N1CCN(S(=O)(=O)C[C@@]23CC[C@H](C[C@H]2NC(=O)[C@@H](N)CCS(C)(=O)=O)C3(C)C)CC1 | inactive
Oc1cc2c(c(Cl)c1O)CCNC[C@H]2c1ccccc1 | inactive
CCCN1C[C@@H](CSC)C[C@H]2c3cccc4[nH]cc(c34)C[C@@H]21 | inactive
CC(C)[C@H]1C(=O)C(C(N)=O)=C(O)[C@]2(O)C(=O)C3=C(O)c4c(O)ccc(N(C)C)c4C[C@H]3C[C@@H]12 | inactive
O=C(O)[C@H]1C[C@H](C(=O)O)N1 | inactive
O=C(c1ccccc1)c1ccc2n1CC[C@H]2C(=O)O | inactive
CN1CCc2cccc3c2[C@@H]1Cc1ccc(O)c(O)c1-3 | inactive
CCCCC/C=C\C[C@H](O)/C=C\c1cccc(C[C@H](O)CCCCO)n1 | inactive
O=C(O)/C=C\c1cnc[nH]1 | inactive
O=C1CC[C@H](N2C(=O)c3ccccc3C2=O)C(=O)N1 | inactive
C[C@@H](CN(C)C)CN1c2ccccc2CCc2ccccc21 | inactive
CN1CCc2c(cc(O)c(O)c2Cl)[C@H](c2cccc(Cl)c2)C1 | inactive
O=C(O)/C=C\[C@H](O)c1ccc(Cl)cc1 | inactive
Nc1ncnc2c1ncn2[C@@H]1CCCO1 | inactive
CC(C)CN(C)c1nc(N)c(C(=O)N=C(N)N)nc1Cl | inactive
CC[C@H](C)C(=O)O[C@H]1CCC=C2C=C[C@H](C)[C@H](CC[C@@H]3C[C@H](O)CC(=O)O3)[C@H]21 | inactive
COc1ccc(CCNC[C@H](O)c2ccc(O)cc2)cc1OC | inactive
Cc1cc(C)c(/C=C2/C(=O)Nc3ccccc32)[nH]1 | inactive
